Results taken from PubChem BioAssay.
The source made the active and inactive calls.

Key:
[1] = test system: PRMT1 (protein arginine N-methyltransferase 1); assay: PRMT1 binders on small-molecule microarrays, primary screen, biochemical, small-molecule microarray, 635 nm fluorescence (AID 1088); settings: small-molecule microarray binding, higher = more signal;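 further: binding of Prmt1 protein to compounds spotted on small-molecule microarray slides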
[2] = yeast growth modulation, basal conditions, primary screen, YJM789 clinical isolate, OD600, 24 h (AID 1089);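 further: growth of clinical yeast isolate S. cerevisiae YJM 789 seeded 1000 cells per well; test concentration not given here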; settings: S. cerevisiae YJM789 growth, higher = more signal, called active from +8 up or from −8 down
[3] = fission yeast growth modulation, primary screen, strain 972, OD600, 24 h, no modulator (AID 1090);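 further: basal condition with compound alone and no growth modifier present; test concentration not given here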; settings: S. pombe 972 growth, higher = more signal, called active from +8 up or from −8 down
[4] = S. cerevisiae growth modulation with rapamycin, primary screen, strain BY4716, OD600, 96 h (AID 1091); settings: higher = more signal, called active from +8 up or from −8 down; further: test concentration not given here
[5] = target: Torsin-1A-interacting protein 2 (Homo sapiens) (UniProt Q8NFQ8); assay: LULL1 binders on small-molecule microarray, primary screen, cell lysate, human LULL1 lysate, 635/667 nm fluorescence (AID 1092); settings: hLULL1 lysate binding, 635 nm fluorescence, higher = more signal;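 further: probe is lysate of COS7 cells overexpressing human LULL1; score merges per-feature 667 nm fluorescence with signal-to-noise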
Torsin-1A-interacting protein 2 (Homo sapiens), sequence (Q8NFQ8 whole entry, looked up): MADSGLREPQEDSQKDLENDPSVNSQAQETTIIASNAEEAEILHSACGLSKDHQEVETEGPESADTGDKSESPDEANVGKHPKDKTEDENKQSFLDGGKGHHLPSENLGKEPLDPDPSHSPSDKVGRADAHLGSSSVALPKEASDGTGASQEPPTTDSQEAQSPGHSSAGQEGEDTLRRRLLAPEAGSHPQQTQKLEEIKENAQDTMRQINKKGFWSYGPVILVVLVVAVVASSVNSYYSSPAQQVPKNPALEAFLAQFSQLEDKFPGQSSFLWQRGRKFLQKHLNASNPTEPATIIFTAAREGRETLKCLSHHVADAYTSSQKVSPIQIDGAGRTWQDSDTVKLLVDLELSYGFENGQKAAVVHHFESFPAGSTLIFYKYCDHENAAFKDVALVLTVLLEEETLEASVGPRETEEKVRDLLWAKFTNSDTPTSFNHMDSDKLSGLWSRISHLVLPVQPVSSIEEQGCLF

[6] = E. coli growth modulation, two-sided OD650, primary screen, E. coli filamentation project, strain DRC41, 24 h (AID 1093); settings: OD650, 24 h, higher = more signal, called active from +8 up or from −8 down;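 further: MC1000 strain lacking acrAB efflux and sulA so SOS filamentation is blocked; test concentration not given here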
[7] = small-molecule microarray binders of probe aLefty2, primary screen, biochemical, biotinylated probe, 635/667 nm fluorescence (AID 1094); settings: higher = more signal;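 further: score merges spot fluorescence near 667 nm with spot signal-to-noise ratio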
[8] = test system: Noggin (protein binding on small-molecule microarray); assay: Noggin binders on small-molecule microarray, primary screen, biochemical, 635/667 nm fluorescence (AID 1095); settings: 635 nm fluorescence, higher = more signal;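 further: score merges 667 nm feature fluorescence with signal to noise over triplicate slides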
[9] = target: Neurogenic locus notch homolog protein 3 (Homo sapiens) (UniProt Q9UM47); assay: NOTCH3 binders on small-molecule microarray, primary screen, biochemical, 635/667 nm fluorescence (AID 1096); settings: NOTCH3 binding, 635 nm fluorescence, higher = more signal
Neurogenic locus notch homolog protein 3 (Homo sapiens), sequence (Q9UM47 whole entry, looked up): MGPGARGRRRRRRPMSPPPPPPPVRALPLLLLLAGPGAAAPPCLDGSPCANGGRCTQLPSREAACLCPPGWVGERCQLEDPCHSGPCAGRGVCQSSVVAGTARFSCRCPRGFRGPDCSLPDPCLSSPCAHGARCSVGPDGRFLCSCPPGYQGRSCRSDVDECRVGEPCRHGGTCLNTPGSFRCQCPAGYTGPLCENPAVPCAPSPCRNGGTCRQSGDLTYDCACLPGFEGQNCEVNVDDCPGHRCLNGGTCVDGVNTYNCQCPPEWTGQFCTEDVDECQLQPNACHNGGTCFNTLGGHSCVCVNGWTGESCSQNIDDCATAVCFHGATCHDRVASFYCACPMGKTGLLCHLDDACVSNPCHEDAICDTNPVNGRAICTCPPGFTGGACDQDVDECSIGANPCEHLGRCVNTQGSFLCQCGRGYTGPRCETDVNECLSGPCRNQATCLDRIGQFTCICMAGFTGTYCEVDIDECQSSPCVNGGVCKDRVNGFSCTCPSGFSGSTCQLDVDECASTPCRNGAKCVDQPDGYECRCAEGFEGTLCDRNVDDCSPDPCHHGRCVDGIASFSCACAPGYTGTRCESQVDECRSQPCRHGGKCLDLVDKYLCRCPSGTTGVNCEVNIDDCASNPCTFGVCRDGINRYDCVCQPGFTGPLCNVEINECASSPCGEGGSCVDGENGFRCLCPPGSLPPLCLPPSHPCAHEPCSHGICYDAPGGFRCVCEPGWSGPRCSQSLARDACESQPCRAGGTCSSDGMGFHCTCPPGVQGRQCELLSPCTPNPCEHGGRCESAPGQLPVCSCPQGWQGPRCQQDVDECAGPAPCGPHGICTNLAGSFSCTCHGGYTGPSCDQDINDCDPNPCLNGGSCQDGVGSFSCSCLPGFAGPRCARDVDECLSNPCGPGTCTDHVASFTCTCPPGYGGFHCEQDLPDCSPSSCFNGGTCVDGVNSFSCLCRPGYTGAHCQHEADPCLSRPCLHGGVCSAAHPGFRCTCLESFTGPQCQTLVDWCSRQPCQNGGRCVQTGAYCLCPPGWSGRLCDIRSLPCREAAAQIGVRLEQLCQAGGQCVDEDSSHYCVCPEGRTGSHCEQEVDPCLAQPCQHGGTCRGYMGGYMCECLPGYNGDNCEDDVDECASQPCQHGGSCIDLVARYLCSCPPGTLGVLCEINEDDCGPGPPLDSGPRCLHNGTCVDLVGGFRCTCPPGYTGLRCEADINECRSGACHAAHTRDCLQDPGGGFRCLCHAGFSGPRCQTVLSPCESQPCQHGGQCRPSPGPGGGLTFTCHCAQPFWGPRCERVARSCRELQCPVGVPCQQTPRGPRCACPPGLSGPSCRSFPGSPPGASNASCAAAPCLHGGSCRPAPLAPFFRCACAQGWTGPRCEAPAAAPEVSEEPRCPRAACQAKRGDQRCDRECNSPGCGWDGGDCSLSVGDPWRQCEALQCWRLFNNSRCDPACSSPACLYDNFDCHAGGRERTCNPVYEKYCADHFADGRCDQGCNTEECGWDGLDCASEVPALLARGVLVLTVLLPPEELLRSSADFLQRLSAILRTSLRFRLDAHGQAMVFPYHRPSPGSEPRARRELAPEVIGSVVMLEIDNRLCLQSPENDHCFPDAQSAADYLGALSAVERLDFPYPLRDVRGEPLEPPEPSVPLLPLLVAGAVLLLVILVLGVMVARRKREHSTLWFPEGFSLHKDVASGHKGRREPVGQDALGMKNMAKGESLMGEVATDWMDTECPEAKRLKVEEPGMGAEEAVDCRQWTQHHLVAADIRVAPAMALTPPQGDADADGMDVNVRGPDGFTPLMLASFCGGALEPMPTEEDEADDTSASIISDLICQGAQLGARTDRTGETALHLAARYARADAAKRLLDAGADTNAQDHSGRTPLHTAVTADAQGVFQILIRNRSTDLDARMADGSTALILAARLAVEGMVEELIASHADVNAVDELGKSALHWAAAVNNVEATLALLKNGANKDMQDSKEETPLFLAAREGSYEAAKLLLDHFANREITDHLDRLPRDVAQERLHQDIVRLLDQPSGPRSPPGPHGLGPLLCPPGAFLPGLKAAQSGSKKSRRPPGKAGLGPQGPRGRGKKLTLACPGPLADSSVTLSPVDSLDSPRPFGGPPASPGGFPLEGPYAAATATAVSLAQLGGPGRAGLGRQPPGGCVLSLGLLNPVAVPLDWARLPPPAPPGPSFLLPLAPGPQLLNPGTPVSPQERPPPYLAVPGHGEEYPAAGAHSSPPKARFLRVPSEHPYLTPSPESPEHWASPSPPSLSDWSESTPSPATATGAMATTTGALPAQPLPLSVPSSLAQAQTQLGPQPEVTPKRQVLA

[10] = small-molecule microarray binders of probe aEGFR, primary screen, biochemical, biotinylated probe, 635/667 nm fluorescence (AID 1097); settings: higher = more signal;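 further: probe is a biotinylated anti-EGFR antibody binding compounds printed on slides; score combines fluorescence near 667 nm and signal to noise of each spot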

| SMILES | composite z-score [1] | z-score [2] | z-score [3] | z-score [4] | composite z-score [5] | z-score [6] | composite z-score [7] | composite z-score [8] | composite z-score [9] | composite z-score [10] |
| --- | --- | --- | --- | --- | --- | --- | --- | --- | --- | --- |
| CC(C)[Si]1(C(C)C)OCc2cc(-c3ccc(-c4ccc(Cl)c(Cl)c4)o3)nc(-c3ccc(Oc4ccccc4)cc3)c21 | -1.67 | 0.797 (inactive) | -0.504 (inactive) | 2.3 (inactive) | -1.07 | -0.888 (inactive) | 0.0358 | -1.78 | -1.57 | -0.447 |
| CCCCC=C[C@@H](NC(=O)C(C)(C)C)c1ccccc1 | 0.956 | 0.924 (inactive) | 1.84 (inactive) | 4.33 (inactive) | 1.08 | -1.46 (inactive) | 0.0769 | -0.0096 | 1.11 | 0.313 |
| C=CCNC(=O)[C@@H]1[C@H]2C(=O)O[C@H](c3ccccc3)[C@H](c3ccccc3)N2[C@H](c2ccc(O)cc2)[C@@]12C(=O)N(C(=O)OCCOC)c1ccc(C#CCC(C(=O)OC)C(=O)OC)cc12 | 1.5 | 1.03 (inactive) | 0.405 (inactive) | 0.624 (inactive) | 2.11 | 1.19 (inactive) | -0.156 | 1.03 | 0.959 | -0.027 |
| COC(=O)[C@H](Cc1ccccc1)N1CC(C)(OC)O[C@@H](Cc2ccccc2)[C@H]1/C=C/C1CC1 (stereo not given in full) | 0.38 | 0.0394 (inactive) | -2.37 (inactive) | -0.184 (inactive) | 0.638 | -0.0718 (inactive) | -0.124 | -0.305 | -0.68 | -0.15 |
| O=C1NC(=O)C2C1C=CC(C(O)c1ccc(F)cc1)N2Nc1ccc(Cl)cc1Cl (stereo not given) | 0.589 | -25.3 (active) | -7.26 (inactive) | -0.0449 (inactive) | 3.02 | -1.3 (inactive) | 0.096 | -0.749 | 0.14 | -0.123 |
| COc1ccc([Si](C)(C)[C@H]2[C@H](CC(=O)N(CCO)Cc3ccccc3)O[C@@]3(C(=O)N(c4ccccc4)c4ccccc43)[C@@H]2C)cc1 | 1.51 | 1.48 (inactive) | 0.656 (inactive) | 3.73 (inactive) | 1.79 | -0.366 (inactive) | -0.11 | 1.3 | 1.11 | -0.13 |
| C=CCNC(=O)[C@@H]1[C@H]2C(=O)O[C@H](c3ccccc3)[C@H](c3ccccc3)N2[C@H](c2ccc(OCCO)cc2)[C@@]12C(=O)N(C(=O)OCCOC)c1ccccc12 | 1.53 | 2.46 (inactive) | 1.67 (inactive) | 5.18 (inactive) | 2.92 | 0.246 (inactive) | -0.0267 | 1.04 | 1.06 | 0.0413 |
